Compound activity (PubChem BioAssay)
A selection: hits, their analogues and other compounds. The true share with any hit is near 1.8%.
RPL19A TOR yeast: modulators of TOR pathway RPL19A-GFP in S. cerevisiae. S. cerevisiae RPL19A-GFP strain, flow cytometry, 3 h; active compounds read low. percent response vs DMSO, % at 10 µM. hit rate 0.3% among 330,000. AID 2025;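 active = percent response vs DMSO below 50%; inconclusive = fewer than 70 events counted for the yeast strain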;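 note: median channel GFP fluorescence of the barcoded RPL19A-GFP strain; lower means less RPL19A-GFP as with rapamycin TOR inhibition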
LAP4-GFP MLPCN: modulators of TOR pathway LAP4-GFP in S. cerevisiae; S. cerevisiae LAP4-GFP multiplex, flow cytometry GFP, 3 h; median GFP as percent of DMSO wells; GFP response vs DMSO, % at 10 µM; hit rate 0.34% among 320,000;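 active = GFP response vs DMSO above a set limit, about the screen mean plus 3 SD, cut at about 150% in these data; inconclusive = under 70 cell events counted for the yeast strain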
CIT2 TOR yeast: modulators of TOR pathway CIT2-GFP in S. cerevisiae | S. cerevisiae CIT2-GFP strain, flow cytometry, 3 h; 100 means same as DMSO wells | hit rate 0.065% among 320,000 | GFP response vs DMSO, % at 10 µM;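 active = GFP response relative to DMSO above a set limit, near the screen mean plus 3 SD, cut at about 150% in these data; inconclusive = Fewer than 70 cells measured for a yeast strain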;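 note: ratio of well median GFP fluorescence to mean of DMSO wells on the plate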
AGP1 TOR yeast: yeast TOR pathway AGP1-GFP modulation; hit rate 0.02% among 320,000; GFP response vs DMSO, % at 10 µM; S. cerevisiae AGP1-GFP multiplex flow cytometry, 3 h; GFP as percent of DMSO wells;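 active = GFP response relative to DMSO above a set limit, near screen average plus 3 SD, cut at about 150% in these data; inconclusive = fewer than 70 cells counted for the yeast strain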;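 note: median GFP channel fluorescence of the gated AGP1 strain per well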
MEP2-GFP yeast: modulators of TOR pathway MEP2-GFP in S. cerevisiae | GFP response vs DMSO, % at 10 µM | hit rate 0.51% among 330,000 | AID 2016 | S. cerevisiae MEP2-GFP strain, flow cytometry GFP, 3 h; 100% = DMSO control level;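 active = GFP response versus DMSO above a set limit, roughly screen mean plus 3 SD, cut at about 180% in these data; inconclusive = fewer than 70 cells counted for a yeast strain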;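 note: median GFP fluorescence of the barcode-gated MEP2-GFP cells per well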
Myeloid diff MLP: compounds promoting myeloid differentiation; ER-HoxA9 myeloid progenitors, lysozyme-GFP differentiation, flow cytometry; calls only at 10 µM; hit rate 1% among 360,000; AID 624256;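 active = normalized GFP-positive differentiation at or above the plate's own cutoff, the solvent-only control mean plus 3 SD; inconclusive = no clear call, values can overlap the other calls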;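 note: cells exposed to compound for four days before flow analysis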
LAP4-GFP pick2: reconfirmed LAP4-GFP TOR pathway modulator in yeast; shares compounds with LAP4-GFP MLPCN; S. cerevisiae LAP4-GFP strain, flow cytometry GFP, 3 h; GFP response vs DMSO, % at 10 µM; hit rate 20% among 590;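 active = GFP signal as percent of the solvent control above about 150%, meaning raised reporter expression, limit read from the data; inconclusive = fewer than 70 cells counted in the well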
MEP2-GFP pick2: reconfirmed MEP2-GFP TOR pathway modulator in yeast; shares compounds with LAP4-GFP MLPCN; S. cerevisiae MEP2-GFP strain, flow cytometry GFP, 3 h; GFP response vs DMSO, % at 10 µM; hit rate 10% among 590; AID 2622;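 active = GFP signal above 150% of the solvent control wells, that is a rise of more than half; inconclusive = fewer than 70 yeast cells counted in the well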;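 note: median channel GFP fluorescence of all gated yeast cells per well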
RPL19A-GFP pick2: reconfirmed modulator of RPL19A-GFP TOR reporter in yeast | shares compounds with LAP4-GFP MLPCN | S. cerevisiae RPL19A-GFP strain, flow cytometry GFP, 3 h; active compounds read low; 100% means same as DMSO wells | GFP response vs DMSO, % at 10 µM | hit rate 3% among 590 | AID 2623;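 active = under 65% GFP response relative to DMSO; inconclusive = yeast strain with under 70 measured events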;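 note: median GFP channel fluorescence per well over the all cells gate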
CIT2-GFP pick2: reconfirmed modulator of CIT2-GFP TOR reporter in yeast; GFP response vs DMSO, % at 10 µM; S. cerevisiae CIT2-GFP strain, flow cytometry GFP, 3 h; DMSO control wells read 100%; shares compounds with LAP4-GFP MLPCN; hit rate 8% among 590;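 active = GFP response vs DMSO above about 150%, limit read from the data; inconclusive = fewer than 70 events counted for a yeast strain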;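 note: median green fluorescence per well over all gated yeast cells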
AGP1 GFP CP2: reconfirmed modulator of AGP1-GFP TOR reporter in yeast | shares compounds with LAP4-GFP MLPCN | percent response vs DMSO, % at 10 µM | S. cerevisiae AGP1-GFP strain, flow cytometry GFP, 3 h | 590 tested, under 10 active | AID 2643;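 active = over 150 percent of DMSO response; inconclusive = yeast strain measured with under 70 events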;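 note: median GFP channel fluorescence over all cells without mother daughter split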
Yeast autofluor: counter-screen for compound autofluorescence in yeast s288c cells; AID 2757; 610 tested, under 10 active; fluorescence change (kMESF span) at 33 µM; shares compounds with LAP4-GFP MLPCN; S. cerevisiae s288c, 520 nm autofluorescence, flow cytometry, 3 h; active compounds read high; zero means same as solvent-only cells;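 active = fluorescence span over the dose series, or activity score, above about 33, limit read from the data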
Yeast autofl DR: yeast s288c autofluorescence artifact in dose response; shares compounds with LAP4-GFP MLPCN; S. cerevisiae s288c parental, compound autofluorescence, flow cytometry, 3 h; fluorescence change (span) at 33 µM; 110 tested, under 10 active; AID 488829;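 active = fluorescence change span, or the activity score built from it, above 25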
TORC1 bypass gr: compounds blocking wildtype yeast growth but not TORC1 bypass cells | AID 504456 | S. cerevisiae BY4741 spot growth rating, 48-72 h; active compounds read low | 120 tested, under 10 active | growth rating (0-3) at 30 µM | shares compounds with LAP4-GFP MLPCN;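 active = growth rating at most 1 for wild type yeast while the TORC1 bypass strain still grows fully, rated 3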
Each line names hits and unclear results; the compound was inactive in the other large screens (follow-up assays come after a bar, where shown); [ ] = dose if it differs, or a comment.

COCCCNC1=C(Cl)C(=O)c2ccccc2C1=O	none
CC[C@H](C)[C@@H](CNC)NC[C@@H](Cc1ccc(O)cc1)NCC(C)(C)C	none
CCc1cccc2sc(N3CCN(C(=O)c4ccc([N+](=O)[O-])o4)CC3)nc12	RPL19A TOR yeast 32, Myeloid diff MLP inconclusive | Yeast autofluor inactive
COc1ccc(CCNC(=O)COC(=O)c2ccc(Br)o2)cc1OC	none
O=C(NCc1nc2ccccc2[nH]1)C1=C[C@H](C2CC2)C[C@H](OCCCCO)O1	none
CC(C)c1ccc(C(=O)NC(=S)NCc2cccnc2)cc1	none
O=C(NCC(=O)N1CCC(N2CCCCC2)CC1)C1CCCCC1	RPL19A TOR yeast 26, MEP2-GFP yeast 230 | LAP4-GFP pick2 inactive | MEP2-GFP pick2 inactive | RPL19A-GFP pick2 inactive | CIT2-GFP pick2 inactive | AGP1 GFP CP2 inactive
COc1ccc(/C=C2\N=C(C)OC2=O)cc1[N+](=O)[O-]	LAP4-GFP MLPCN 161 | LAP4-GFP pick2 inactive | MEP2-GFP pick2 inactive | RPL19A-GFP pick2 inactive | CIT2-GFP pick2 inactive | AGP1 GFP CP2 inactive
COc1ccc(S(=O)(=O)N2CCC(C(=O)NCc3cccnc3)CC2)cc1OC	none
CCC(C)NC(=O)CS(=O)Cc1nc(-c2cccc(C)c2)oc1C (stereo unspecified)	LAP4-GFP MLPCN 156 | LAP4-GFP pick2 inactive | MEP2-GFP pick2 inactive | RPL19A-GFP pick2 inactive | CIT2-GFP pick2 inactive | AGP1 GFP CP2 inactive
Cc1ccc(/C=N/Nc2ncc(Cl)cc2Cl)s1	LAP4-GFP MLPCN 298 (no result: Myeloid diff MLP) | Yeast autofluor inactive
C/C(=N\NC(=O)c1cccc(Br)c1)c1ccccn1	LAP4-GFP MLPCN 169, Myeloid diff MLP inconclusive | Yeast autofluor inactive | Yeast autofl DR inactive | TORC1 bypass gr inactive
CCOc1ccc(NC(=O)CN(C)C(=O)c2ccccc2CCc2ccccc2)cc1OCC	none
CCCCCCN1C[C@H](n2cc(COC(=O)c3ccccc3)nn2)[C@@H](O)C[C@@H]1c1ccc(Cl)cc1	none (no result: RPL19A TOR yeast, LAP4-GFP MLPCN, CIT2 TOR yeast, AGP1 TOR yeast, MEP2-GFP yeast)
Cc1ccc(C(=O)Sc2cccccc2=O)cc1	LAP4-GFP MLPCN 244, Myeloid diff MLP inconclusive | Yeast autofluor inactive
CC(C)=N/N=C(/c1ccc([N+](=O)[O-])cc1)C12CN3CN(CN(C3)C1)C2	none
CCN(C(=O)Cn1c(=O)oc2cc(S(=O)(=O)N3CCOCC3)ccc21)c1ccccc1	none
O=C1OC(c2ccc(F)cc2)=C/C1=C\c1ccc([N+](=O)[O-])o1	LAP4-GFP MLPCN 291[may fluoresce green], CIT2 TOR yeast 217[may fluoresce green], MEP2-GFP yeast 647[may fluoresce green] (no result: Myeloid diff MLP) | LAP4-GFP pick2 667 | MEP2-GFP pick2 active | RPL19A-GFP pick2 inactive | CIT2-GFP pick2 991 | AGP1 GFP CP2 174
Cc1cc(-c2ccco2)c(C#N)c2nc3ccccc3n12	Myeloid diff MLP active | LAP4-GFP pick2 inactive | MEP2-GFP pick2 inactive | RPL19A-GFP pick2 inactive | CIT2-GFP pick2 inactive | AGP1 GFP CP2 inactive
CCOc1ccc(C(Nc2cccnc2)c2cc(Cl)c3cccnc3c2O)cc1 (stereo unspecified)	LAP4-GFP MLPCN 224, Myeloid diff MLP active | Yeast autofluor inactive
CCN(C(=O)Cn1c(=O)oc2cc(S(=O)(=O)N3CCCC3)ccc21)c1ccc(OC)cc1	MEP2-GFP yeast 504 | LAP4-GFP pick2 inactive | MEP2-GFP pick2 inactive | RPL19A-GFP pick2 inactive | CIT2-GFP pick2 inactive | AGP1 GFP CP2 inactive
O=S1OC(c2ccccc2)c2cc(Cl)ccc21 (stereo unspecified)	LAP4-GFP MLPCN 157 | LAP4-GFP pick2 inactive | MEP2-GFP pick2 inactive | RPL19A-GFP pick2 inactive | CIT2-GFP pick2 inactive | AGP1 GFP CP2 inactive
COc1cccc(N2CCN(c3ccc4nnc(CCC(=O)Nc5ccc(C)cn5)n4n3)CC2)c1	none | LAP4-GFP pick2 inactive | MEP2-GFP pick2 inactive | RPL19A-GFP pick2 inactive | CIT2-GFP pick2 inactive | AGP1 GFP CP2 inactive
O=S(=O)(c1cccc(Br)c1)N1CCN(C(=S)NCC2CCCO2)CC1 (stereo unspecified)	none
COC(=O)CCCC1=CC2=CC(=O)C(C)(OC(=O)CCc3ccccc3)C(=O)C2=CO1 (stereo unspecified)	LAP4-GFP MLPCN 156 | LAP4-GFP pick2 inactive | MEP2-GFP pick2 inactive | RPL19A-GFP pick2 inactive | CIT2-GFP pick2 inactive | AGP1 GFP CP2 inactive | Yeast autofluor inactive
COc1cc(N2C(=O)C=CC2=O)c(OC)cc1Cl	LAP4-GFP MLPCN 260 | Yeast autofluor inactive
COc1cc(C(=O)NCc2nnc(SCC(=O)Nc3nccs3)o2)cc(OC)c1OC	none | LAP4-GFP pick2 inactive | MEP2-GFP pick2 inactive | RPL19A-GFP pick2 inactive | CIT2-GFP pick2 inactive | AGP1 GFP CP2 inactive
O=[N+]([O-])c1cc(O)c2ncccc2c1	LAP4-GFP MLPCN 169 (no result: Myeloid diff MLP) | Yeast autofluor inactive | Yeast autofl DR inactive | TORC1 bypass gr inactive
O=C1C=CC(=O)N1N(c1ccccc1)c1ccccc1	none | Yeast autofluor inactive
O=C(c1ccccc1)N1CCC(c2nc3c(nnn3Cc3ccco3)c(=O)[nH]2)CC1	none
COc1ccc(C)cc1NC(=O)CSc1nnc(-c2ccco2)n1N	none
O=C(CCCSc1nc2ccccc2[nH]1)NCc1ccccc1	none
CC(C)(C)c1ccc(-c2cnco2)cc1	AGP1 TOR yeast inconclusive, MEP2-GFP yeast inconclusive | LAP4-GFP pick2 inactive | MEP2-GFP pick2 inactive | RPL19A-GFP pick2 inactive | CIT2-GFP pick2 inactive | AGP1 GFP CP2 inactive
CN(C(=O)c1cccc(NC(=O)Cc2ccc(NC(=O)C3CCN(C(=O)C4CC4)CC3)cc2)c1)C1CC1	none (no result: RPL19A TOR yeast, LAP4-GFP MLPCN, CIT2 TOR yeast, AGP1 TOR yeast, MEP2-GFP yeast)
CN(Cc1ccccc1)S(=O)(=O)c1csc(C(N)=O)c1	none
